Data: PubChem BioAssay
Calls of active or inactive are those of the source.

How the values were obtained:
[1] = anti-His antibody binders, primary screen, artefact control for SMM control protein annotation, biochemical, small-molecule microarray, 635 nm fluorescence (AID 1128); details: anti-His Alexa647 antibody binding, higher = more signal;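 further: score merges feature fluorescence with signal-to-noise for each printed compound spot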
[2] = tested on: Human papillomavirus type 1a E7 protein (residues 1-88); test: HPV1a E7 small-molecule binders, primary screen, biochemical, small-molecule microarray, residues 1-88, 635 nm (AID 1129); details: small-molecule microarray binding, fluorescence 635 nm; higher = more signal
[3] = target: Focal adhesion kinase 1 (Homo sapiens) (UniProt Q05397); test: small-molecule microarray binders of FAK, primary screen, biochemical, 635/667 nm fluorescence, BSA, DTT (AID 1130); details: PTK2 binding, 635 nm fluorescence, higher = more signal;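 further: composite of spot emission at 667 nm and signal to noise over triplicate slides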
Focal adhesion kinase 1 (Homo sapiens), sequence (Q05397 whole entry, looked up): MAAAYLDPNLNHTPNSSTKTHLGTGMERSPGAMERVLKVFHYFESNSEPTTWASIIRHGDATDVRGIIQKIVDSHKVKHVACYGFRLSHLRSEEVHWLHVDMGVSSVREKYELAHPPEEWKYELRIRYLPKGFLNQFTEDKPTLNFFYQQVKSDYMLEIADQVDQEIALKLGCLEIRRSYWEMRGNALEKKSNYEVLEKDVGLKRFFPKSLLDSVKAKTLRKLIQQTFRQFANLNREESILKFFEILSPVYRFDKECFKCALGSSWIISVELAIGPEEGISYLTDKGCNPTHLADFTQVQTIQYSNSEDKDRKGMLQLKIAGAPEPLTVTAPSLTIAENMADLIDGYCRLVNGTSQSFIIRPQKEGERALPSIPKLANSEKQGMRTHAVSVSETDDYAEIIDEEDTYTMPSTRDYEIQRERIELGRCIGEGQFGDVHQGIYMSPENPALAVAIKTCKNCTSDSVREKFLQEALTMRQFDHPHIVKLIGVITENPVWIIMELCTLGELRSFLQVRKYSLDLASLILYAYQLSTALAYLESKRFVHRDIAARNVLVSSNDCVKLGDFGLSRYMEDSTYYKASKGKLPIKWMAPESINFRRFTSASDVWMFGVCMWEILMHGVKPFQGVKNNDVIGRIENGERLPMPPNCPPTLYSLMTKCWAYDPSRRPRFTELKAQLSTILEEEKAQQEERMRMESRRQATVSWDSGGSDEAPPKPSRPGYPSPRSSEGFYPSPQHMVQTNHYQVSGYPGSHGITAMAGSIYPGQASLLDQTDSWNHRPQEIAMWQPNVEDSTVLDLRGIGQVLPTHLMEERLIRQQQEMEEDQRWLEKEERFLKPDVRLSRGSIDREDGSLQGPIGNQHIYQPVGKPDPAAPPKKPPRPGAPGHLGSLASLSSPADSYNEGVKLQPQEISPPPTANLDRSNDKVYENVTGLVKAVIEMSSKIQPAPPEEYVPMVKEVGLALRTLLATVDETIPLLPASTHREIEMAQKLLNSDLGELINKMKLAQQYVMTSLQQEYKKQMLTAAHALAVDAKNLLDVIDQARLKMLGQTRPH

[4] = tested on: Fibrinogen (Alexa647-labelled); test: fibrinogen binders on compound microarrays, profiling panel, artefact control for SMM control-protein annotation, biochemical, small-molecule microarray, 635/667 nm fluorescence (AID 1131); details: fibrinogen-A647 binding fluorescence, higher = more signal;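 further: z-score merges 667 nm fluorescence with per-spot signal-to-noise over triplicate slides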
[5] = target: Follistatin (Homo sapiens) (UniProt P19883); test: follistatin binders on small-molecule microarrays, primary screen, biochemical, small-molecule microarray, 635/667 nm fluorescence (AID 1132); details: FST binding, 635 nm fluorescence, higher = more signal
Follistatin (Homo sapiens), sequence (P19883 whole entry, looked up): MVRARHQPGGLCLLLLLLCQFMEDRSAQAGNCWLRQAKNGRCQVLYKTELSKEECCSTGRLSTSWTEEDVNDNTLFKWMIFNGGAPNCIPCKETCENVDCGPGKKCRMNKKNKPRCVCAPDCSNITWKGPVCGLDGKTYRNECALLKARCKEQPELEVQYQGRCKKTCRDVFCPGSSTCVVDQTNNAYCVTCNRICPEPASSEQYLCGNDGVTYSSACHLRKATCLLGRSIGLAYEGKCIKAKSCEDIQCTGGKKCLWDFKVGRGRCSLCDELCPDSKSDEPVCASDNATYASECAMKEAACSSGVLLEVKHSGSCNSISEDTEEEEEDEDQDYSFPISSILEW

[6] = target: Fibroblast growth factor 2 (Homo sapiens) (UniProt P09038); test: FGF2 binders on small-molecule microarrays, primary screen, biochemical, small-molecule microarray, 635/667 nm fluorescence (AID 1133); details: small-molecule microarray binding, FGF2, fluorescence 635/667; higher = more signal
Fibroblast growth factor 2 (Homo sapiens), sequence (P09038 whole entry, looked up): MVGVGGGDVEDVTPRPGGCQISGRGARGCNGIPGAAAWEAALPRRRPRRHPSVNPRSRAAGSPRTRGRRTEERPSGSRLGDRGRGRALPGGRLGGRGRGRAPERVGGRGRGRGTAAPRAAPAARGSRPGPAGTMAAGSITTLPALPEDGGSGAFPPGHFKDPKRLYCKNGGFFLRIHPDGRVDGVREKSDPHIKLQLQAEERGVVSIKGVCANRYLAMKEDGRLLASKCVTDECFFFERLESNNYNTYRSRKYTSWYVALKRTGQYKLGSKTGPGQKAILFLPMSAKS

[7] = mitochondrial membrane potential change in A549 cells, profiling panel, cell-based, JC-1 fluorescence, basal, 24 h, 100 nL (AID 1138); details: higher = more signal;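 further: A549 lung adenocarcinoma cells under basal conditions with no added stimulus; test concentration not given here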
Lefty1 = Lefty1 binders on small-molecule microarrays, primary screen, biochemical, small-molecule microarray, 635/667 nm fluorescence (AID 1139); details: small-molecule microarray binding, fluorescence 635/667; higher = more signal
[8] = tested on: wheat germ agglutinin (Triticum aestivum), Alexa647-labelled; test: wheat germ agglutinin binders on compound microarrays, profiling panel, artefact control for SMM control-protein annotation, biochemical, small-molecule microarray, 635/667 nm fluorescence (AID 1140); details: WGA-A647 binding, 635 nm fluorescence, higher = more signal;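 further: score merges 667 nm feature emission with signal to noise over triplicate slides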
[9] = target: Luciferin 4-monooxygenase (Photinus pyralis) (UniProt P08659); test: firefly luciferase enzyme inhibitors, primary screen, biochemical, luminescence, purified enzyme, 2006 set (AID 1141); details: SteadyGlo luminescence, 30 min, higher = more signal, called active from +8 up or from −8 down;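 further: cell-free assay with purified firefly luciferase at 100 ng per well in PBS; test concentration not given here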
Luciferin 4-monooxygenase (Photinus pyralis), sequence (P08659 whole entry, looked up): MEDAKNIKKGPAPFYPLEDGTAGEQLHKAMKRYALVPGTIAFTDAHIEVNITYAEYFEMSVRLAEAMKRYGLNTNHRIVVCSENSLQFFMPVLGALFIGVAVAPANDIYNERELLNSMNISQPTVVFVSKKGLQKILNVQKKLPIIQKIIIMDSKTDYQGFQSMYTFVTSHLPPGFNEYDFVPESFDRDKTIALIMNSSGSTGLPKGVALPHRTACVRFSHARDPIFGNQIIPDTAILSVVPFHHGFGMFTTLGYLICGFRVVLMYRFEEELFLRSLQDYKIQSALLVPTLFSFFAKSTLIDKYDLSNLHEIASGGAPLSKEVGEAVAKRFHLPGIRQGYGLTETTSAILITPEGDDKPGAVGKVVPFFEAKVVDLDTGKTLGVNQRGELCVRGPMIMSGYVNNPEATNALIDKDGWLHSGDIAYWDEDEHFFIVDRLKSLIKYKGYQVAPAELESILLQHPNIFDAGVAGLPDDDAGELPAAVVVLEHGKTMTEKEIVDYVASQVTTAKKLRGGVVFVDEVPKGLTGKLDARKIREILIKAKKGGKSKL

Compound	composite z-score [1]	composite z-score [2]	composite z-score [3]	composite z-score [4]	composite z-score [5]	composite z-score [6]	z-score [7]	composite z-score (Lefty1)	composite z-score [8]	z-score [9]
C=CCC(OC(C)=O)[C@@H]1[C@@H](N(Cc2ccc(-c3ccccc3)cc2)C(=O)c2ccc(C)cc2)c2cc(OCCCO)ccc2N1C(=O)Cc1ccc2ccccc2c1 (stereo not given in full)	0.0102	-0.823	-0.0958	0.0701	0.37	-0.154	3.13	0.293	0.0607	-2.19 (inactive)
CC(C)C(=C=CC[C@H](O)c1cccc(OCCO)c1)CCO	-0.0157	-0.374	0.107	-1	0.277	0.138	0.346	0.67	0.108	0.371 (inactive)
COc1ccc([Si](C)(C)[C@H]2[C@H](CCO)O[C@@]3(C(=O)N(Cc4ccccc4)c4ccc(N5C(=O)c6ccccc6Oc6ccccc65)cc43)[C@@H]2C)cc1	0.814	0.885	-0.21	-0.0167	-0.4	1.02	0.616	-0.204	1.23	0.666 (inactive)
COCCCNC(=O)[C@@H]1c2ccccc2C(=O)N(C2Cc3ccccc3C2)[C@H]1c1ccc(CO)cc1	3.04	1	0.407	-0.284	1.08	1.35	2.76	0.278	-0.196	-0.714 (inactive)
COCCOC(=O)N1C(=O)[C@@]2(c3cc(C#CCNC(N)=O)ccc31)[C@H](c1ccc(O)cc1)N1[C@H](c3ccccc3)[C@H](c3ccccc3)OC(=O)[C@H]1[C@@H]2C(=O)N1CCN(c2ncccn2)CC1	1.22	1.2	0.634	0.865	0.902	0.671	-1.91	0.707	0.991	-0.391 (inactive)
C=C[C@@H](C)[C@@H](OC(=O)Nc1ccc(SC)cc1)c1ccc(OCCO)cc1	1.51	1.21	0.462	0.719	0.0078	0.0877	-1.64	0.191	1.04	-4.2 (inactive)
COC(=O)[C@@]1(Cc2ccc(F)cc2)[C@H]2c3cc(C(=O)N(C)C)n(Cc4ccc(O)c(OC)c4)c3C[C@H]2CN1C(=O)c1ccccc1	1.15	0.575	0.489	0.977	0.0157	0.0287	-1.18	-0.0615	0.438	1.08 (inactive)
COC(=O)[C@@]1(Cc2ccc(OC)cc2)[C@H]2c3cc(C(=O)N4CCCC4)n(Cc4cc(C)n(C)n4)c3C[C@H]2CN1C(=O)c1ccccc1	1.58	1.17	2.74	1.05	-0.326	-0.622	1.16	-0.801	1.33	0.769 (inactive)
CCOC(=O)C1=CCC(c2ccco2)N(S(=O)(=O)c2ccc(C)cc2)C1 (stereo not given)	1.1	1.2	0.841	0.965	1.1	0.377	-0.664	0.851	0.832	-1.58 (inactive)
COCC1C2CC[C@H]3C(OCc4ccc(OC)cc4)OC[C@]4(C)[C@H]3C2=C(CN4C(=O)OC(C)(C)C)[C@H](C)C1COC (stereo not given in full)	0.565	1.2	2.09	1.02	0.916	0.0753	2.48	0.757	0.819	-0.503 (inactive)
O=c1cccc(-c2ccc(F)cc2)o1	0.198	0.734	0.111	-0.191	0.456	0.898	-0.0822	0.571	0.62	1.73 (inactive)
C[C@@H]1ON(c2ccc(I)cc2)[C@H](c2ccc(OC(=O)OC(C)(C)C)cc2)[C@H]1C(=O)N1C(=O)OC[C@H]1Cc1ccccc1	0.955	1.13	-0.0457	0.966	0.61	0.255	0.386	0.445	0.348	-0.695 (inactive)
Cc1ccc(C(C)CC(O)C2C=CC3C(=O)N(c4ccccc4)C(=O)C3N2Nc2ccc(C#N)cc2)o1 (stereo not given)	1.21	1.24	0.175	1.03	1.24	0.37	0.289	0.0143	0.586	-0.993 (inactive)
CC(C)CNC(=O)[C@@]1(C)c2ccccc2C(=O)N(Cc2cc(C(F)(F)F)cc(C(F)(F)F)c2)[C@H]1c1ccc(CO)cc1	-0.738	-0.391	-0.342	-1.03	-0.117	0.0193	0.843	0.0325	-0.356	-0.0582 (inactive)
Cc1ccc(S[C@]2(C(=O)NC(C)C)CC(=O)N(Cc3ccccc3Cl)[C@@H]2c2ccc(CO)cc2)cc1	0.568	0.424	-0.092	0.54	-0.568	-1.27	-0.718	-1.56	0.762	-0.426 (inactive)
C=C(CCCC)C(=O)CC[C@H](OC(=O)c1ccccc1-c1ccccc1C(=O)O)c1ccccc1OCCO	1.51	0.341	-0.218	0.412	0.419	0.448	0.58	0.311	-0.107	-1.82 (inactive)
COCCOC(=O)N1C(=O)[C@@]2(c3cc(C#Cc4ccc(OC)cc4)ccc31)[C@H](c1ccc(OCCO)cc1)N1[C@H](c3ccccc3)[C@H](c3ccccc3)OC(=O)[C@H]1[C@@H]2C(=O)Nc1nc2ccccc2s1	0.52	1.16	0.415	0.707	1.05	0.464	-2.05	0.676	0.609	-1.27 (inactive)
